These results are taken from PubChem BioAssay (EPA / NIEHS).

Molecules are shown by their SMILES. Active and inactive are the calls of the source. Rule for the calls: active = hit-call score of the fitted dose curve at least 0.9, where 1 is the maximum; inactive = score below 0.9.

Read-out in this assay: 3-Hydroxy-3-Methylglutaryl-CoA Synthase 2 (HMGCS2), HMGCS2 (gene 3158)
In words: LTEA_HepaRG_HMGCS2: Life Technologies and Expression Analysis (LTEA) Assay for 3-Hydroxy-3-Methylglutaryl-CoA Synthase 2 (HMGCS2) using HepaRG (AID 2283504). Particulars: mRNA level, 48 h; actives raise or lower the signal. Here is the method: LTEA_HepaRG is a cell based, multiplexed-readout assay that uses HepaRG, a human liver cell line, with measurements taken at 48 hours after chemical dosing on a 96-well plate.LTEA_HepaRG_HMGCS2 is one of 102 assay component(s) measured in the LTEA HepaRG cell culture assay. It is a marker of Steatosis.Data from the assay component LTEA_HepaRG_HMGCS2 was analyzed into 1 endpoint. This assay endpoint, LTEA_HepaRG_HMGCS2, was analyzed with bidirectional fitting relative to DMSO as the negative control and baseline of activity. Using a type of inducible reporter, measures of mRNA induction for gain or loss-of-signal activity can be used to understand regulation of transcription factor activity. To generalize the intended target to other relatable targets, this assay endpoint is annotated to the lyase intended target family, where the subfamily is HMG-CoA synthase.
A total of 1060 chemcials from the ToxCast library were tested in eight-point concentration-response experiments. Cell culture and cytotoxicity assays were conducted at Thermo Fisher Scientific's Custom Services facility (Madison, WI). A single lot of human HepaRG cells (Thermo Fisher Scientific, Frederick, MD) was used for the cell culture experiments. 96-well format collagen type I coated plates of human HepaRG cells were prepared using established methods. Briefly, cryopreserved HepaRG cells were thawed, plated at a density of approximately 100,000 cells/well in HepaRG Thaw, Plate, and General Purpose media (HPRG770, Thermo Fisher Scientific), and incubated for 48 hours. 0.5% DMSO was selected as vehicle control to balance the requisite need of DMSO in HepaRG cultures to maintain differentiation (for example, baseline metabolism, proportions of hepatocytes vs. cholangiocytes), while enabling further hepatic receptor pathway activation (for example, PXR and CAR) in response to chemical exposure. 48 hours after plating, the culture medium was replaced with HepaRG Serum-Free Incudtion Media. Cells were exposed to each test chemical in duplicate and maintained in CO2 incubators for another 48 hours. Chemical plates were thawed to room temperature and 200x concentrations of treatment groups were prepared. 8-point conentration-reponse curves were made with the highest exposure at 100 uM, followed by half-log dilutions, all in 0.5% DMSO. Each test plate contained variouse controls, induction positive controls (1mM phenobarbital), cytotoxicity positive controls ([…] aflatoxin B1), vehicle controls (0.5% DMSO), and total lysis controls (0.5% DMSO). Cell morphology images were taken using an Essen IncuCyte FLR automated microscope, with six 96-well plates imaged in about 24 minutes. Images were captured and exported and JPEG files. Spent culture media was transfered to black-well plates for the LDH assay, and remaining media was sorted at -80 C for later use. Cells were treated with RLT buffer and frozen until shipped for gene expression analysis. Total RNA was isolated from the cell suspension in 75 uL of Buffer RLT (Qiagen, Germantown, MD 20874) by Quintiles/Expression Analysis (Durham, NC) using a custom isolation procedure. Total RNA from each plate well was transferred to a preamplification plate. Fluidigm's 96.96 Dynamic ArrayTM (Fluidigm, Amsterdam, the Netherlands) technology was used for gene expression analyses by quantitative reverse transcription polymerase chain reaction (qRT-PCR, performed by Quintiles/Expression Analysis, Durham, NC)89. Standard TaqManTM Assays (Applied Biosystems/ThermoFisher Scientific, Foster City, CA) were used to assess the expression of 93 genes selected based on their selectivity and sensitivity to important hepatic receptors known to be modulated by environmental chemicals; importance in human hepatocyte functionality; and hepatotoxicity. […]
With `CCCC[C@H]1CN(CC2CCOCC2)C(=O)OC12CCN(C1(C)CCN(C(=O)c3c(C)ncnc3C)CC1)CC2`, the molecule was classed as inactive.

Take `C/C=C/C=C/C(=O)O`: the molecule was classed as inactive.

Turning to `CCCCCCC(C=O)=Cc1ccccc1`, the molecule was called inactive.

On to `CCOCCOCCO`, for which the outcome was inactive.

In the case of `NC(=Nc1ccccc1)Nc1ccccc1`, the molecule was called inactive.

Regarding `Cc1cc(SC2=C(O)C[C@@](CCc3ccc(N)cc3)(C(C)C)OC2=O)c(C(C)(C)C)cc1CO`, the AC50 (in general, the midpoint of the concentration-response curve, whichever way the signal moves) was 16.8 µM (active).

Take `O=C(O)c1[nH]n(-c2ccc(S(=O)(=O)O)cc2)c(=O)c1N=Nc1ccc(S(=O)(=O)O)cc1`: the molecule was classed as inactive.

For `CC(N)=O`, the result was inactive.

In the case of `O=C(Oc1ccccc1)c1cccc(C(=O)Oc2ccccc2)c1`, the molecule was called inactive.

In the case of `O=C1OC(c2ccc(O)cc2)(c2ccc(O)cc2)c2ccccc21`, the AC50 was 67.6 µM (active).

Turning to `CC(C)(O)c1ccc(CNC(=O)c2cccnc2Oc2ccc(F)cc2)cc1`, the molecule was called inactive.

`CN(C)C(=O)NC1(c2ccccc2)CCN(CCC[C@]2(c3ccc(Cl)c(Cl)c3)CCCN(C(=O)c3ccccc3)C2)CC1`: the molecule was called inactive.

Take `COc1ccc(OC(F)(F)F)cc1CN[C@H]1CCCN[C@H]1c1ccccc1`: the AC50 is 78.8 µM (active).

Consider `CC(C)c1cccc(C(C)C)c1NC(=O)NS(=O)(=O)c1cc(C(C)(C)O)co1`, for which the half-maximal activity concentration (AC50) is 62 µM (active).

Consider `CCCCCCCCCCCCCCOS(=O)(=O)O`, for which the molecule was called inactive.

On to `CCCCC(CC)COC(=O)CCCCCCCC(=O)OCC(CC)CCCC` (stereo not given), for which the molecule was classed as inactive.

For `CSc1ccc(Oc2ccc(S(N)(=O)=O)cc2CN(C)C)cc1C`, the AC50 was 63.9 µM (active).

With `C/C=C/c1ccc(OC)cc1`, the molecule was classed as inactive.

On to `CC1=C(C)S(=O)(=O)CCS1(=O)=O`, for which the call was inactive.

As for `CCCCCCCCCC[N+](C)(C)[O-]`, the molecule was classed as inactive.

For `O=Cc1ccccc1C=O`, the result was inactive.

On to `CC(=O)[C@@]1(O)CC[C@H]2[C@@H]3CCC4=CC(=O)CC[C@]4(C)[C@H]3CC[C@@]21C`, for which the outcome was inactive.

As to `CCCCC(CC)CO` (stereo not given), the result was inactive.

As for `CN(C)C(=O)NC1(c2ccccc2)CCN(CC[C@@]2(c3ccc(F)c(F)c3)CN(C(=O)c3ccccc3)CCO2)CC1`, the AC50 is 47 µM (active).

On to `O=C(O)c1cccnc1`, for which the result was inactive.

Take `CC(=O)OCC(COC(C)=O)OC(C)=O`: the call was inactive.

For `CC(C)c1cccc(C(C)C)c1`, the outcome was inactive.

Turning to `NC=O`, the molecule was classed as inactive.

Regarding `COc1ccc(C(=O)Nc2nc3ccccc3c(NCc3ccccc3)c2C#N)cc1`, the molecule was classed as inactive.

On to `CC(=O)S[C@H](C(=O)N[C@H]1Cc2ccccc2[C@H]2CCC[C@@H](C(=O)O)N2C1=O)C(C)C`, for which the outcome was inactive.

In the case of `c1ccc2occc2c1`, the call was inactive.

For the molecule `CCCCC(CC)COP(=O)(OCC(CC)CCCC)OCC(CC)CCCC` (stereo not given), the outcome was inactive.

Take `Cn1cnc2c1c(=O)[nH]c(=O)n2C`: the outcome was inactive.

`COC(=O)CCC(=O)OC`: the result was inactive.

For `O=C1c2c(O)cccc2Cc2cccc(O)c21`, the outcome was inactive.

On to `O=C(O)CN(CC(=O)O)CC(=O)O`, for which the molecule was classed as inactive.

With `CCCCCCC(CCCCCCCCCCC(=O)OCC(COC(C)=O)OC(C)=O)OC(C)=O` (stereo not given), the molecule was called inactive.

Take `Cc1cn([C@H]2C=C[C@@H](CO)O2)c(=O)[nH]c1=O`: the result was inactive.

For the molecule `Cc1c(C)c2c(c(C)c1O)CCC(C)(COc1ccc(CC3SC(=O)NC3=O)cc1)O2` (stereo not given), the call was inactive.

In the case of `CC(=O)O[C@]1(C(C)=O)CC[C@H]2[C@@H]3C=C(Cl)C4=CC(=O)[C@@H]5C[C@@H]5[C@]4(C)[C@H]3CC[C@@]21C`, the AC50 was 67.1 µM (active).
